{
  "source": "PubChem BioAssay AID2685",
  "about": "(National Center for Advancing Translational Sciences (NCATS), 2010)",
  "note": "The whole screen tested about 320,000 compounds, of which about 2,100 (0.66%) were called active. Another 53% or so got no clear call; they are omitted. Calls follow the shape of the dose curve; as a rule, active = well fitted inhibition curve with a large enough effect in the signal ratio, with a control signal flat (not every such curve was filed as active); inconclusive = small, poorly fitted or top-dose-only effect, or effect the other way, or a change in a side signal; inactive = flat fitted curve, though single readings scatter; the % refers to the signal ratio. For the sample, actives were picked, then their nearest neighbours and some compounds at random. Potency is read from the fitted curve at half-maximal effect.",
  "data": [
    {"test": "qHTS Assay for Lipid Storage Modulators in Drosophila S3 Cells;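 as to cell number change: cells counted by Cell Tracker Red CMTPX staining in the red channel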", "conditions": "BODIPY lipid droplet fluorescence, 18-24 h, cells fed with added oleic acid; cell number change: measured here: cell count max response; series mostly up to 46.1 µM", "how_it_was_run": "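Laser-scanning cytometry quantifies lipid droplet accumulation (500–530 nm total intensity; droplet/cell object ratio) in oleic acid-fed (400 uM added) Drosophila S3 cells treated with a concentration series. 20 uM Triacsin C defined 100% inhibition.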", "units": {"cell number change": "%"}, "values": [
      {"smiles": "Cc1cccc(NC(=O)C2CCN(S(=O)(=O)c3cccs3)CC2)n1", "Potency": "inactive"},
      {"smiles": "Cc1ccc(C(CNS(=O)(=O)c2ccccc2)N2CCN(C)CC2)cc1", "note": "(stereo not drawn)", "outcome": "inactive [at 0.0737 µM]"},
      {"smiles": "C=CCSc1nc(C)cc2c1C(=O)OC2", "Potency": "inactive", "cell number change": -10},
      {"smiles": "CC1CC(C)CN(S(=O)(=O)c2ccc3c(c2)C(C)(C)C(=O)N3C)C1", "note": "(stereo not drawn)", "Potency": "inactive", "cell number change": 26.4},
      {"smiles": "Fc1cccc(Nc2ncnc3[nH]ncc23)c1", "Potency": "inactive"},
      {"smiles": "O=C(CSc1nnc(-c2ccco2)n1-c1ccccc1)N1CCOCC1", "Potency": "inactive"},
      {"smiles": "CCn1c(SCC(=O)N2CCCC2)nc2ccccc2c1=O", "Potency": "inactive", "cell number change": -13.8},
      {"smiles": "CC1(C)C2CC[C@]1(C)C(=O)N(CCCCN1CCN(c3ccccn3)CC1)C2=O", "Potency": "inactive", "cell number change": 15.1},
      {"smiles": "CC(Oc1ccc2c3c(c(=O)oc2c1)CCC3)C(=O)NCc1ccccn1", "note": "(stereo not drawn)", "Potency": "inactive", "cell number change": 1.9},
      {"smiles": "O=C(NC(Cc1ccccc1)C(=O)O)/C(=C\\c1ccc(Cl)cc1)NC(=O)c1ccco1", "note": "(stereo not drawn)", "Potency": "0.0411 µM (active)"},
      {"smiles": "O=c1c2cnn(-c3ccccc3)c2ncn1Cc1ccccc1", "Potency": "inactive", "cell number change": -12.8},
      {"smiles": "CCOC(=O)CSC1=NC(=O)/C(=C/c2ccc(Br)cc2)S1", "Potency": "inactive", "cell number change": 1.95},
      {"smiles": "O=C1Nc2ccccc2N(O)N1c1cc(-c2ccccc2Cl)no1", "Potency": "inactive"},
      {"smiles": "Cc1cc(NS(=O)(=O)c2ccc(NC(=O)CSc3nc4ncccc4[nH]3)cc2)nc(C)n1", "Potency": "inactive", "cell number change": -9.17},
      {"smiles": "O=C1OCc2cc(-n3cccc3)ccc21", "Potency": "inactive", "cell number change": -1.52},
      {"smiles": "CCCn1c(-c2ccc(OC)cc2)nc2c(=O)n(C)c(=O)[nH]c21", "Potency": "29.1 µM (active)", "cell number change": 11.6},
      {"smiles": "CN(C)S(=O)(=O)N1CCN(C(=O)N2CCOCC2)CC1", "Potency": "5.8 µM (active)", "cell number change": -2.73},
      {"smiles": "Cc1cc(-c2nnc(CCC(=O)N(C)CCc3ccccc3)o2)no1", "Potency": "inactive", "cell number change": 4.46},
      {"smiles": "O=C(Nc1ccccc1C(=O)NCCCN1CCOCC1)c1ccc(Cl)cc1", "Potency": "inactive", "cell number change": 1.08},
      {"smiles": "O=C1/C(=C\\c2cccnc2)CN(Cc2ccccc2)C/C1=C\\c1cccnc1", "Potency": "2.31 µM (active)", "cell number change": -26.3},
      {"smiles": "CCCCn1c(-c2cccc3ccccc23)nc2cc3[nH]c(=O)c(C(C)C)nc3cc21", "Potency": "20.6 µM (active)", "cell number change": -23},
      {"smiles": "O=c1[nH]c2ccccc2nc1C(Cl)c1ccccc1", "note": "(stereo not drawn)", "Potency": "inactive", "cell number change": 23.2},
      {"smiles": "CCCc1ccc2oc(C(=O)N3CCC(O)CC3)c(C)c2c1", "Potency": "inactive", "cell number change": 4.78},
      {"smiles": "CC(=O)Nc1ccc(NC(=O)CC(NC(=O)c2ccccc2)c2ccccc2)cc1", "note": "(stereo not drawn)", "Potency": "inactive", "cell number change": 19},
      {"smiles": "CC(=O)c1ccc(NC(=O)CSc2nnc(C3CC3)n2C)cc1", "Potency": "1.84 µM (active)", "cell number change": 24.2},
      {"smiles": "CCN1CCN(C(=O)c2cc(COc3ccc4ncccc4c3)on2)CC1", "Potency": "inactive", "cell number change": -6.54},
      {"smiles": "COc1ccccc1CNS(=O)(=O)c1ccc(-n2cccn2)cc1", "Potency": "inactive", "cell number change": -13.2},
      {"smiles": "CC1CCC(N2CCN(c3ccc([N+](=O)[O-])cc3)CC2)CC1", "note": "(stereo not drawn)", "Potency": "inactive", "cell number change": -15.6},
      {"smiles": "COc1ccc(/C=N/NC(=O)c2cccc(Br)c2)cc1CSc1ccccn1", "Potency": "inactive", "cell number change": 25.3},
      {"smiles": "COc1cc(/C=N/n2c(-c3cc(C)[nH]n3)n[nH]c2=S)ccc1O", "Potency": "inactive", "cell number change": 4.27},
      {"smiles": "O=[N+]([O-])c1ccccc1/C=N/N1CCN(Cc2ccccc2)CC1", "Potency": "1.3 µM (active)", "cell number change": -5.28},
      {"smiles": "C=CCn1c(C)c(C(C)=O)c(N2CCN(c3ccccc3)CC2)nc1=S", "Potency": "inactive", "cell number change": -14.3},
      {"smiles": "Cc1cc(C)cc(N(CC(=O)NC2CCCC2)C(=O)c2csnn2)c1", "Potency": "inactive", "cell number change": 20},
      {"smiles": "O=S(=O)(Nc1cccc(Cl)c1)c1ccc(-n2cccn2)cc1", "Potency": "inactive"},
      {"smiles": "CC(CC(=O)N1CCN(c2cccc(Cl)c2)CC1)S(=O)(=O)c1ccc2c(c1)NC(=O)CO2", "note": "(stereo not drawn)", "Potency": "6.51 µM (active)"},
      {"smiles": "Cc1ccc(S(=O)(=O)Nc2ccc3nc(C)sc3c2)c(C)c1", "Potency": "10.3 µM (active)", "cell number change": 24.9},
      {"smiles": "Cc1nnc2n1CCCCC2", "Potency": "inactive", "cell number change": 4.65},
      {"smiles": "Cc1nc(C)c(-c2csc(Nc3cccc(O)c3)n2)s1", "Potency": "inactive", "cell number change": -15.3},
      {"smiles": "O=S(=O)(c1ccccc1)N1N=C(c2ccc(Br)cc2)CC1c1ccco1", "note": "(stereo not drawn)", "Potency": "16.4 µM (active)", "cell number change": 13.4},
      {"smiles": "CC(=O)N(C)c1ccc(NC(=O)c2ccc([N+](=O)[O-])cc2Cl)cc1", "Potency": "inactive", "cell number change": 1.5},
      {"smiles": "N#Cc1nc(-c2cccs2)oc1NCc1ccc(Cl)cc1", "Potency": "inactive"},
      {"smiles": "CCNc1nc(NCC)n2c(SCC(=O)O)nnc2n1", "Potency": "29.1 µM (active)", "cell number change": -12},
      {"smiles": "Cc1n[nH]c(C)c1S(=O)(=O)N1CCc2ccccc2C1", "Potency": "inactive", "cell number change": 24.8},
      {"smiles": "Cc1ccc(S(=O)(=O)N2CCOCC2)cc1NC(=O)COc1ccc2c(C)cc(=O)oc2c1", "Potency": "inactive"},
      {"smiles": "COc1ccc(CNS(=O)(=O)c2ccc3c(c2)N(C(C)=O)CC(C)S3)cc1", "note": "(stereo not drawn)", "Potency": "inactive", "cell number change": -3.12},
      {"smiles": "C/C(=N/NC(=O)CN(c1ccccc1)S(=O)(=O)c1ccccc1)c1ccccc1O", "Potency": "inactive", "cell number change": 19.6},
      {"smiles": "COc1cccc(N2CCN(c3nc(C)cc(=O)[nH]3)CC2)c1", "Potency": "inactive", "cell number change": 15.9},
      {"smiles": "CCOc1ccc(NC(=O)CCC(=O)n2nc(C)cc2C)cc1", "Potency": "inactive", "cell number change": 1.15},
      {"smiles": "CC(C)(C)C(=O)N1CCN(c2ccc(NC(=O)c3ccc([N+](=O)[O-])o3)cc2)CC1", "Potency": "inactive", "cell number change": 19.6}
    ]}
  ]
}
